Source: ChEMBL document CHEMBL3988442, “University of Dundee, Small-Polar-MMV Screening Library” (2021)
The campaign covered roughly 48,000 compounds. About 13,000 (27%) showed an effect of 50% or more. Some of the results follow.

What follows are molecules tested on Wolbachia pipientis (assay: Anti-Wolbachia Cell-Based Screen). Conditions: 5 µM.
Assay type: functional
Design: scale not given: in the data most compounds retested in dose-response had high values

SMILES | Percent Effect
CCC(=O)Nc1cccc(OCC(=O)N(C)Cc2ccon2)c1 | -42.8%
COCCN(Cc1nc2c(cnn2C)c(=O)[nH]1)Cc1ccco1 | 0.2947%
O=C(Cn1nc2ccccc2n1)N1CCCC(O)(CO)C1 (centres undefined) | -10.36%
Cc1nn(C)c(Cl)c1C1CCCN1C(=O)c1ccc2nncn2c1 (centres undefined) | -0.8221%
CCOc1cccc(CNC(=O)NC2CC=CC2)c1OC(F)F | 3.017%
CCc1nc(CN2CCC(C(=O)N(C)C)CC2)cs1 | -2.315%
Cc1cncc(C(=O)N2Cc3ccccc3C3(CCN(C)CC3)C2)c1 | -5.03%
CC(C)NS(=O)(=O)c1cc(C(=O)O)cc(-c2ccccc2C#N)c1 | 4.012%
COc1cccc(C(=O)NS(=O)(=O)c2cccc(C#N)c2)c1OC | -1.089%
CO[C@H]1COCCN(C(=O)c2ccc(F)cc2)C1 | 0.8542%
COc1nc(C)ccc1CNC(=O)NC(C)(C)c1ncc(C)s1 | 40.1%
COc1ccc(CNC(=O)N2CCC(Cc3cnn(C)c3)C2)cc1C (centres undefined) | -1.04%
O=C(c1ccnc(-n2cnnc2)c1)N1CCCC2(CCOC2)C1 (centres undefined) | 13.33%
OC1(CNC2CCN(Cc3ccncc3)CC2)CCc2ccccc21 (centres undefined) | 9.315%
CCOC(=O)NC(CNC(=O)c1cc(Cl)ccn1)CC(C)C (centres undefined) | 7.591%
CS(=O)(=O)CCC(=O)N(Cc1c(F)cccc1F)C1CCCC1 | -8.645%
Cc1nc(N(C)C)nc(N(C)Cc2cnccn2)c1C | 49.18%
O=C(Nc1ccccc1)c1ccc(NCc2ccccc2CO)nn1 | -18.51%
Cc1cccc2c1nc1n2[C@@H](CNC(=O)C2CCOCC2)COC1 | -17.69%
c1ccc2oc(CCCN3CCOC(Cn4cccn4)C3)nc2c1 (centres undefined) | -3.137%
CC(C)(C)c1ncc(C(=O)NC(C(N)=O)c2ccccc2)s1 (centres undefined) | 80.78%
Cc1ccc(N2CCCC(NCC(=O)Nc3cc(C)nn3C)C2)nn1 (centres undefined) | 95.11%
CC(=O)c1ccc(N2CCCC(CO)(Cc3ccccc3C)C2)nc1 (centres undefined) | -1.793%
Cc1cnc(CN(C)C2CCN(Cc3ccccc3C#N)C2)o1 (centres undefined) | 18.72%
O=C(NCC(O)c1cccc(O)c1)C1CCN(C2CCCCC2)CC1 (centres undefined) | -14.15%
Cc1ccccc1C1CN(c2cnn(C)c(=O)c2Cl)CCO1 (centres undefined) | 91.27%

SMILES | Percent Effect
O=S(=O)(c1ccccc1)N1CCN(Cc2ccc(F)cc2Br)CC1 | 23.46%
COc1ccnc(N2CCN(C(=O)c3cc(C4CC4)[nH]n3)CC2)n1 | -20.97%
Cc1cnn(CC2CCCN2C(=O)c2cccc(CC#N)c2)c1 (centres undefined) | -7.7%
Cc1cnn(CC2CCCN2C(=O)c2cccc(F)c2F)c1 (centres undefined) | 121.1%
O=C(O)c1cc(-c2ccc3c(c2)OCO3)cc(S(=O)(=O)NC2CC2)c1 | 1.562%
CCCc1nnc(C(=O)N(C)Cc2ccc(OC)cc2)o1 | 16.32%
CC(C)Cc1noc(CNc2ccccc2CC(=O)N(C)C)n1 | 7.405%
Cc1ccc(N2CCCN(C(=O)c3cc(CC(C)C)n[nH]3)CC2)nn1 | 3.453%
O=C(NCc1nc(NC2CCCC2)c2cc(Cl)ccc2n1)c1cscn1 | 4.35%
CCc1ccc2nc(C)cc(C(=O)NC3CCNC3=O)c2c1 (centres undefined) | 1.98%
CC(C)Cc1nc(COc2ccc(N(C)C(N)=O)cc2)no1 | -36.1%
CN1CCc2ccc(NCc3cscn3)cc2C1=O | 26.59%
COCCCN(Cc1cnc(-c2cccs2)nc1)C1CCN(C)CC1 | 117%
CC(=O)NCc1nnn2c1CN(c1ncc(C)cn1)CCC2 | 101.7%
Cc1cccc2c1nc(COCC(=O)O)n2-c1ccc(N)nc1 | -5.94%
CN1C(=O)C2(CCN(CC3CCC3)C2)c2ccccc21.O=C(O)C(F)(F)F (centres undefined) | 10.05%
O=C(NCc1ccccc1)[C@H]1C[C@@H]2CN(S(=O)(=O)C3CC3)C[C@H]1O2 | 0.5177%
Cn1ccnc1NC[C@@H]1CCC[C@@H]2CN(Cc3nccs3)C[C@@H]21.O=C(O)C(F)(F)F | -0.855%
COc1ccc(OCc2nc3cc4c(cc3c(=O)o2)OCCCO4)cc1 | -25.33%
CCOCC1CN(C(=O)C2=CCCC2)Cc2cnn(C)c21 (centres undefined) | 94.04%
O=C(O)c1ccccc1C1CCN(C2Cc3ccccc3C2)C1 (centres undefined) | 0.3893%
CN(C)S(=O)(=O)N1CC[C@]2(C[C@H](OCc3ccncc3)CO2)C1.O=C(O)C(F)(F)F | 20.75%
CN(C)C(=O)CCCNc1ncc2c(n1)CCN2c1ccccc1 | -14.16%
CNS(=O)(=O)CCCN1CCCN(Cc2ccccc2)CC1C (centres undefined) | -3.956%
CCC(CC)CS(=O)(=O)NC(=O)C1CCC1 | -17.91%
N#Cc1cccnc1NCCNC(=O)N1CCCSCC1 | -6.239%

SMILES | Percent Effect
CC(=O)NCCc1cn(-c2cc(F)ccc2C)cn1 | 0.929%
CCOCc1ccc(NC(=O)NC2CCCn3nc(CC)nc32)cc1 (centres undefined) | -7.286%
CNC(=O)CCNC(=O)CCc1c(C)nc2cc(O)nn2c1C | 99.53%
c1cc(C2CCN(Cc3ccc4c(c3)OCO4)CC2)ccn1 | 106.9%
CC(NC(=O)NCCCN(C)S(C)(=O)=O)c1ccncc1 (centres undefined) | 10.56%
Cc1cc(C)c(CNC(=O)NCCNc2ccccn2)c(=O)[nH]1 | 9.095%
CC1(Cc2cccnc2)NCCc2[nH]cnc21 (centres undefined) | 0.4171%
Cc1nc(O)cc(CN2C[C@H](NS(=O)(=O)N(C)C)[C@@H](C3CC3)C2)n1 | -8.548%
Br.Cn1nccc1CN1CCOC(c2cccc(-c3cncnc3)n2)C1 (centres undefined) | 91.95%
N#Cc1ccc(CC(=O)N2CCCC(n3cccn3)C2)cc1 (centres undefined) | 3.73%
Cc1nonc1CN(C)Cc1cnn(-c2ccc(Cl)cc2)c1 | 133.6%
Cn1cc(CC(=O)N2CCOC(c3nc(C(C)(C)C)n[nH]3)C2)cn1 (centres undefined) | -9.292%
Cc1cccc(C(C(=O)N(C)Cc2ccco2)N(C)C)c1 (centres undefined) | 9.844%
Cc1c[nH]c(CN(C)c2nc(C3CCCC3)nc3c2cnn3C)n1 | -9.015%
CCNC(=O)NC(=O)CNC(C)(C)c1ccc2c(c1)OCO2 | 117.5%
CC(Cn1cncn1)NC(=O)c1cn(Cc2ccccc2F)nn1 (centres undefined) | 8.945%
c1coc(-c2noc(CN3CCc4c(ncn4C4CC4)C3)n2)c1 | -13.05%
Cc1oncc1C(=O)N1CC[C@H]2[C@@H]1CCC(=O)N2CC1CCOCC1 | 95.19%
Cc1nn(C)c2c(N3CCN(C(=O)C4CCC4)CC3)ncnc12 | 3.567%
COc1cc(CNCc2c(C)nn(C)c2N(C)C)ccn1 | -5.351%
COC(=O)c1cccc(S(=O)(=O)NC(=O)c2ccccc2F)c1 | 8.807%
O=C1NCCO[C@H]2CN(C(=O)Cc3csc4ccccc34)CC[C@@H]12 | 14.47%
CCOCCC(=O)NCC1CCCO1 (centres undefined) | 5.918%
Cc1nccn1C1CCCN(C(=O)c2cccc(S(C)(=O)=O)c2)C1 (centres undefined) | 94.78%
CC(=O)c1ccc(NC(=O)NC(C(=O)N(C)C)C(C)C)cc1 (centres undefined) | -8.422%
O=S(=O)(NCCCN1CC=CC1)c1cncc(Cl)c1 | -17.29%

SMILES | Percent Effect
COCC(=O)N1Cc2ccnn2CC(COCCN(C)C)C1.O=C(O)C(F)(F)F.O=C(O)C(F)(F)F (centres undefined) | -12.14%
CCC(CNC(=O)c1nc(=O)[nH][nH]1)Oc1cccc(C(F)(F)F)c1 (centres undefined) | -1.128%
COc1ccc(C(=O)NCCCNc2ncccn2)cc1F | -6.702%
Cc1ccc(N2CCO[C@H]3CN(C(=O)c4cccc(C)n4)C[C@H]32)nn1 | 104.4%
CC(C)C(=O)N1CCC(CNc2nc(C(C)C)nc3c2cnn3C)CC1 | -5.658%
COc1ccc(OC)c([C@@H]2N[C@H](c3nccs3)Cc3ccsc32)c1 | 139.9%
CSc1nccc(N2C[C@@H](CN3CCCCC3)[C@@H](CO)C2)n1 | 104.9%
Cn1cc(C2CCCN2C(=O)Cc2n[nH]c3ccccc23)cn1 (centres undefined) | -7.231%
O=S(=O)(NCC1(O)CCOCC1)c1c(F)cccc1F | -2.026%
CCNC(c1ccc(C(C)C)cc1)c1cccnc1 (centres undefined) | 85.86%
CC(=O)Nc1ncc(S(=O)(=O)N2CCOCC2)s1 | -0.8414%
CCc1nc(C2CCCN2CC(=O)Nc2nnc(C)s2)no1 (centres undefined) | 78.74%
Cc1ccoc1C(=O)N1CCO[C@H]2[C@H](OCc3ccncc3)CC[C@@H]21 | 96.45%
O=C(N1CCCO1)[C@@]12CCO[C@@H]1CCN(Cc1ccc(F)cc1)C2.O=C(O)C(F)(F)F | 99.96%
O=C(CCc1ccccc1)C1CCCN(Cc2cncn2C2CC2)C1 (centres undefined) | -3.844%
CCCc1nccn1-c1ccc(C(C)O)cc1 (centres undefined) | -9.636%
COc1ccc2c(ccn2CCC(=O)O)c1 | -1.885%
Cc1noc(C)c1CN(C)Cc1csc(-c2ccc(C(C)C)cc2)n1 | -1.572%
CCN(CC(=O)Nc1cc(C(C)(C)C)no1)Cc1ccc(Cl)s1 | 1.082%
COc1ccc(N(c2ccc(OC)cc2)c2ccc(C(=O)O)s2)cc1 | 99.84%
Cc1cccc(NCc2nn(C)c(=O)[nH]2)c1 | -1.788%
CC(=O)N1CCN(C(=O)CCNc2snc(Cl)c2C#N)CC1 | -5.282%
CCCN1CCCN(C(=O)Nc2ccc3c(c2)OCO3)CC1 | -18.65%
Cc1cc(CC(=O)NCC(O)c2ccc(OC(F)F)cc2)n[nH]1 (centres undefined) | -1.889%
Cc1nc[nH]c1-c1nccn1CCN1CCCOC1=O | 97.83%
COCCN1CCC2(CC1)CN(Cc1cccc(C)n1)C(=O)CO2 | 94.2%
